# Reference: PubChem BioAssay (Tox21)
# Results filed as inconclusive are left out. Values without a mark were called inactive. Calls of active or inactive are those of the source. The call rests on the fitted dose curve; in most records, active means well fitted cell-killing curve with a large enough effect in the repeat runs; inconclusive means weak or mixed curves, or effect the other way; inactive means no such curve, though single readings can be large or run the other way.
# Assay: qHTS assay to identify small molecule agonists of the estrogen receptor alpha (ER-alpha) signaling pathway in the presence of an antagonist - cell viability counter screen (AID 1259386);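 further: cells exposed to compounds for 22 h at 37 °C before the viability read; nearly all actives have a fitted effect of over 30% in size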
# Conditions: VM7Luc4E2 viability, CellTiter-Fluor fluorescence, 22 h; series mostly up to 92.4 µM; activity change, negative = cytotoxicity: at the top concentration
# Excerpt: National Center for Advancing Translational Sciences [NCATS]
# NIH Chemical Genomics Center [NCGC]
# U.S. Environmental Protection Agency [EPA]
# National Institutes of Environmental Health Sciences [NIEHS]
# National Toxicology Program [NTP]
# U.S. Food and Drug Administration [FDA]
# Estrogen receptor (ER), a member of nuclear hormone receptor plays an important role in development, metabolic homeostasis and reproduction. Two subtypes of ER, ER-alpha and ER-beta, have similar expression patterns with some uniqueness in both types. Endocrine disrupting chemicals (EDCs) and their interactions with steroid hormone receptors like ER causes disruption of normal endocrine function. Therefore, it is important to understand the effect of environmental chemicals in ER signaling pathway. For identifying ER agonists, VM7Luc4E2 cell line has been used in the current assay.
# VM7Luc4E2 cell line (provided by Denison MS, University of California) endogenously expresses full-length ER-alpha and is stably transfected with a plasmid containing four estrogen responsive elements (ERE) upstream of a luciferase reporter gene. This current screening for measuring luciferase reporter gene activity using VM7Luc4E2 cells against Tox21 10K library collection is a confirmation study on agonist mode screening in presence of ER-antagonist (ICI-182,780) at 10.0nM final concentration. The cytotoxicity of the compounds was tested in parallel by measuring the cell viability using CellTiter-Fluor assay system (Promega, Madison, WI) in the same wells.
# Tox21 Assay Protocol Summary:
# VM7Luc4E2 cells were cultured in phenol red free assay medium containing 10% charcoal stripped FBS for 5 days prior to the assay. The cells were dispensed at 4,000 cells in 4uL of assay medium per well into white wall/solid-bottom 1536-well plates (Corning Life Sciences, Corning, NY) using a Multidrop Combi (Thermo Fisher Scientific Inc., Waltham, MA) dispenser. After the assay plates were incubated at 37C and 5% CO2 for 24hr, 1uL of 10.0nM (final concentration) ICI-182,780 or assay buffer was added using two separate tips of Flying Reagent Dispenser (FRD, Aurora Discovery, San Diego, CA). Then 23nL of compounds dissolved in DMSO at 15 concentrations and positive controls or DMSO only was transferred to the assay plates by a Pintool station (Wako, San Diego, CA). The assay plates were incubated at 37C and 5% CO2 for 22hr. After 21hr incubation at 37C, 1uL/well CellTiter-Fluor reagent (Promega Corporation, Madison, WI) was added to each well using FRD and after 1hr incubation at 37C and 5% CO2, the fluorescence signal was measured on ViewLux plate reader (PerkinElmer, Shelton, CT).
# On the % scale 0 is the no-effect control and ±100 the full control effect; potency means the concentration at half of the fitted maximal effect.
Structure (SMILES),"activity change, negative = cytotoxicity",Potency
O=C1CC2CC1C1CCCC21 (stereo not given),3.53%,–
ClC(Cl)(Br)Br,3.27%,–
C[C@](N)(Cc1ccc(O)cc1)C(=O)O,3.17% [at 8.39 µM],–
CCCCCCCCCCCC,1.11%,–
CC(=O)OCC(=O)[C@@]1(O)CCC2C3CCC4=CC(=O)CC[C@]4(C)C3[C@@H](O)C[C@@]21C (stereo not given in full),3.01% [at 42.5 µM],–
O=C1CCCC(=O)C1,4.63%,–
CCN(CC)CCNC(=O)c1cc(S(C)(=O)=O)ccc1OC,1.61% [at 42.5 µM],–
COc1c(N2C[C@@H]3CCCN[C@@H]3C2)c(F)cc2c(=O)c(C(=O)O)cn(C3CC3)c12,1.35% [at 42.5 µM],–
O=C(O)COc1nn(Cc2ccccc2)c2ccccc12,6.47% [at 42.5 µM],–
CC/C=C\CC/C=C/CO,4.85%,–
CCCCCCCCCCCCN(CCCCCCCCCCCC)CCCCCCCCCCCC,0.104%,–
N#Cc1ccc(C2CCCc3cncn32)cc1 (stereo not given),-2.35% [at 42.5 µM],–
CN(C(=O)c1c(O)c2ccccc2n(C)c1=O)c1ccccc1,-1.77% [at 42.5 µM],–
CN(C)CCCN1c2ccccc2CCc2ccc(Cl)cc21,–,68.6 µM (active)
N[C@H]1CN(c2c(F)cc3c(=O)c(C(=O)O)cn(C4C[C@H]4F)c3c2Cl)CC12CC2 (stereo not given in full),1.09% [at 42.5 µM],–
C=COCC1CCC(CO)CC1 (stereo not given),-4.26%,–
CCOC(C)(C)C,0.243%,–
c1ccc([C@H]2CN3CCSC3=N2)cc1,-0.694% [at 42.5 µM],–
C1CN(CCOCCN2CCOCC2)CCO1,1.4%,–
C=CCOCC(CC)(CO)COCC=C,4.15%,–

Structure (SMILES),"activity change, negative = cytotoxicity",Potency
CN(C)CCCSc1ccccc1NC(=O)/C=C/c1ccccc1,-8% [at 42.5 µM],–
CCCCCCOC(=O)CCCCC(=O)OCCCCCC,-2.55%,–
CC(NC(CCc1ccccc1)C(=O)O)C(=O)N1C(=O)N(C)CC1C(=O)O (stereo not given),5.35% [at 42.5 µM],–
COC(=O)NN,1.32%,–
COc1ccc2c(c1)c(CC(=O)OCC(=O)O)c(C)n2C(=O)c1ccc(Cl)cc1,-0.273% [at 42.5 µM],–
COC(=O)c1ccc(C)cc1C1=NC(C)(C(C)C)C(=O)N1 (stereo not given),0.0646%,–
NC(=O)c1ccc(N)cc1,0.0677%,–
OC1CCCCC1c1ccccc1 (stereo not given),0.352%,–
CC(C)NC(=O)NC(C)C,-3.31%,–
Cc1ccc(=O)n(-c2ccccc2)c1,1.09% [at 42.5 µM],–
O=C(O)CCCl,-0.972%,–
C[C@H]1C[C@@H](O)CC(C)(C)C1,3.6%,–
COCCc1ccc(OCC(O)CNC(C)C)cc1 (stereo not given),–,inactive
CN1CCCC1,2.86%,–
CCC(C)C1CCCCC1=O (stereo not given),0.392%,–
CCN(Cc1ccncc1)C(=O)C(CO)c1ccccc1 (stereo not given),-5.14% [at 42.5 µM],–
C[C@@H]1CCN(C(=O)[C@H](CCCN=C(N)N)NS(=O)(=O)c2cccc3c2NC[C@H](C)C3)[C@@H](C(=O)O)C1,5.47% [at 42.5 µM],–
FC(F)OC(Cl)C(F)(F)F (stereo not given),4.73%,–
CC(=O)OC/C=C(\C)CC/C=C(\C)CCC=C(C)C,–,inactive
N[C@@H](C(=O)N[C@@H]1C(=O)N2C(C(=O)O)=C(Cl)CS[C@H]12)c1ccccc1,-0.6% [at 8.39 µM],–
